Mtb FBA inh – Mtb fructose-bisphosphate aldolase inhibition | P9WQA3 | purified M. tuberculosis FBA, fluorescence read-out | actives 2.3% (n = 360,000) | inhibition, % at 1 µM; in the data active = inhibition above about 27%;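 also: 0% = vehicle and 100% = reference inhibitor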
Rv3671c inh – Rv3671c (M. tuberculosis) protease inhibition. P9WHR9. inhibition, % at 5.96 µM. actives 0.048% (n = 320,000). AID 2606; in the data active = inhibition above about 38%;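 also: extracellular domain of Rv3671c used as enzyme; 0% = enzyme with DMSO and 100% = no enzyme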
GDH-TPI counter – GDH-TPI coupled enzyme inhibition counter-screen; actives 1.2% (n = 360,000); GDH-TPI coupled enzyme counterscreen, NADH absorbance; inhibition, % at 4.8 µM; in the data active = inhibition above about 30%;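 also: 0% = DMSO wells and 100% = wells lacking the enzyme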
Mtb UGM inh – inhibitors of M. tuberculosis UDP-galactopyranose mutase | purified UGM, fluorescence polarization probe displacement | inhibition, % at 10 µM | actives 0.06% (n = 320,000); in the data active = inhibition above about 10%, passing the limit was not always enough
Mtb bLac sens – beta-lactam sensitization of Mtb H37Rv | M. tuberculosis H37Rv growth with meropenem, percent inhibition | inhibition, % at 25 µM | actives 0.27% (n = 330,000) | AID 434955; call rule not given here;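 also: growth measured after seven days incubation then overnight dye step; 0% = bacteria only wells and 100% = bacteria with antibiotic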
RecA intein inh – blocks M. tuberculosis RecA intein splicing; P9WHJ3; cell-free RecA intein splicing, fluorescence; inhibition, % (concentration not given with the values); actives 0.75% (n = 290,000); AID 2221; in the data active = inhibition above about 30%;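 also: 0% = vehicle wells and 100% = reference inhibitor control wells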
Target sequence (P9WHJ3 whole entry, looked up): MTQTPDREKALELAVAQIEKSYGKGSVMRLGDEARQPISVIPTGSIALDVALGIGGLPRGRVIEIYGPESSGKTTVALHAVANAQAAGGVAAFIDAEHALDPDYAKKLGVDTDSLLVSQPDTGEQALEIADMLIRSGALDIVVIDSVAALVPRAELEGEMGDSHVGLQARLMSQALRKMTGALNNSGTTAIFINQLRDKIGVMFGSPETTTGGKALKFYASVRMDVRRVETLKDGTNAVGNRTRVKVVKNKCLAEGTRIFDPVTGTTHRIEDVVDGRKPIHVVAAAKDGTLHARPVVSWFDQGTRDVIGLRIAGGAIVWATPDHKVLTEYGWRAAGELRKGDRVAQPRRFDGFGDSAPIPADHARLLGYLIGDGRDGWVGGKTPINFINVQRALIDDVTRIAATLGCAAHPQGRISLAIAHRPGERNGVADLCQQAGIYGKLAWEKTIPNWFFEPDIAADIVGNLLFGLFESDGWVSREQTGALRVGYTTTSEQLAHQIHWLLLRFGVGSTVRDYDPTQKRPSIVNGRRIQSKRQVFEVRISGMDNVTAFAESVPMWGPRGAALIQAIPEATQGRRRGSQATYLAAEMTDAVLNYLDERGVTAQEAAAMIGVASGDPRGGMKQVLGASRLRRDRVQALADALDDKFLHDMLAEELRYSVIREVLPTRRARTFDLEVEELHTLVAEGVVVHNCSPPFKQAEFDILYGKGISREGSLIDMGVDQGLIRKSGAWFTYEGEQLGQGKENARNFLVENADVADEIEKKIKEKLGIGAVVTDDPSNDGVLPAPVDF
Starred values were filed as active, the others as inactive; i = inactive; . = no result shown; + = active, no number. The list is not random: actives were taken first. Their share in the collection is about 4%.

SMILES	Mtb FBA inh	Rv3671c inh	GDH-TPI counter	Mtb UGM inh	Mtb bLac sens	RecA intein inh
COc1ccc(CCn2c(=N)c(C(=O)NCc3ccco3)cc3c(=O)n4ccccc4nc32)cc1	7	-5	-1	-1	12	-5
Cn1c(-c2cc3ccccc3oc2=O)nc2ccccc21	1	2	17	0	0	-1
CC(C)C(=O)Nc1cccc(-c2cn3ccccc3n2)c1	1	-1	8	0	-5	3
COc1ccc(-n2c(SCC(=O)NCC3CCCO3)nc3c([nH]c4ccccc43)c2=O)cc1OC (centres undefined)	0	-2	12	2	-5	-3
O=C(NCc1ccc(OC(F)(F)F)cc1)c1cccc2c1C(=O)c1ccc(N3CCCCC3)cc1S2(=O)=O	-1	-9	7	20*	7	.
CCOC(=O)c1cccc(-n2cccc2/C=C2\NC(=O)N(CC(=O)O)C2=O)c1	0	1	31*	3	-3	.
CC(=O)c1cccc(NC(=O)N2CCOCC2)c1	1	.	-7	2	-2	1
Cc1cccc(N(CC(=O)N/N=C/c2cc([N+](=O)[O-])ccc2Cl)S(C)(=O)=O)c1C	34*	0	9	.	8	3
Cc1ccc(C2=NN(CC(=O)NCc3cccs3)C(=O)CC2)cc1	0	9	7	-1	-4	2
c1ccc(-c2c3ccccc3nc3[nH]c4ccccc4c23)cc1	31*	-18	13	0	23	-4
CN1C(C(=O)Nc2ncccn2)=C(O)c2ccccc2S1(=O)=O	5	.	21	0	-3	-1
Cc1cccc(C)c1OCC(N)C(C)C (centres undefined)	0	2	-5	.	-1	.
Cc1ccc(/C=C2\CCOC2=O)cc1	-2	-10	2	0	1	0
COc1ccc(N(C(=O)c2cccnc2)S(=O)(=O)c2cccs2)cc1	-2	5	7	-1	4	8
CCN(CC)CCOc1ccc(C=NNc2nc3c([nH]2)c(=O)n(C)c(=O)n3C)cc1	0	.	44*	.	.	.
COc1ccc(/C=C/C(=O)NCC(c2ccc(F)cc2)N2CCOCC2)cc1OC (centres undefined)	10	-1	35*	0	6	-2
CCC(=O)N1N=C(c2cccs2)CC1c1ccc(OC)cc1 (centres undefined)	7	.	6	0	-3	3
COc1ccc(/C=C/C(=O)Nc2ccc(C)c(S(=O)(=O)N3CCOCC3)c2)cc1	2	-47	33*	.	0	.
COc1cccc(-c2c(NC(=O)c3ccco3)oc3ccc(Cl)cc3c2=O)c1	0	-2	36*	4	5	-4
Cc1c(C)c2c(OCC(=O)N3CCC[C@H]3C(=O)O)cc3c(c2oc1=O)CCC(C)(C)O3	+	-4	13	1	1	2
CSc1ccc(C2NN=C(c3ccccc3)S2)cc1 (centres undefined)	46*	-1	7	0	-5	1
Cc1ccc(-n2c(O)c(C=NC3CCS(=O)(=O)C3)c3ccccc3c2=O)c(C)c1 (centres undefined)	1	-21	8	2	-7	-2
Cc1ccc2nc(-c3ccco3)c(Nc3ccccc3)n2c1	192*	-7	9	-5	-2	-4
Cn1c(SCC(=O)c2ccc(O)cc2O)nnc1-c1ccccc1	0	-1	34*	-2	-2	-5
O=C(CCCN1C(=O)S/C(=C\c2ccccc2)C1=O)NNC(=O)c1ccccc1O	-6	5	13	-1	-4	2
SMILES	Mtb FBA inh	Rv3671c inh	GDH-TPI counter	Mtb UGM inh	Mtb bLac sens	RecA intein inh
O=c1cc(/C=C/c2ccccc2)oc2ccccc12	6	-7	32*	1	93	.
O=C(CCCC(=O)OCC(=O)NC1CCCC1)Nc1ccccn1	-1	-4	4	3	-32	-5
COc1ccc(/C=C2\Oc3cc(OCC(=O)N4CCC[C@H]4C(=O)O)ccc3C2=O)c(OC)c1OC	-2	-2	38*	0	2	4
COc1ccc(CCNC(=O)C2CCN(C(=O)c3ccccc3)CC2)cc1	.	7	.	0	0	-3
CN(C)c1ccc(C=NCCC2(O)CCOC(C)(C)C2)cc1 (centres undefined)	2	-12	40*	-1	-7	-2
Cc1c(CC(=O)N2CCN(C(=O)C3COc4ccccc4O3)CC2)c(=O)oc2cc(O)ccc12 (centres undefined)	+	0	13	-1	4	-22
Cc1ccc(/C=N/NC(=O)c2cc3c(s2)CCCC3)o1	2	-6	40*	1	-1	.
O=C(N/N=C/c1ccc(O)cc1O)/C(=C/c1ccccc1)CCO	0	18	41*	-1	5	-17
O=C(Oc1ccc(Br)cc1C(=S)N1CCCCC1)c1cc([N+](=O)[O-])cc([N+](=O)[O-])c1	-1	-5	4	3	-13	64*
COc1ccc(NC(=O)C(NC(C)=O)C(=O)NCc2ccc(F)cc2)cc1 (centres undefined)	-1	1	9	1	5	-2
N#C/C(=C(/O)CO/N=C/c1ccccc1Cl)c1nc2ccccc2[nH]1	0	4	4	5	-3	0
CCCCOC(=O)c1cc(-c2ccc(/C=N/n3cnnc3)o2)ccc1Cl	1	-4	31*	-3	6	22
Cc1cc(N/N=C/c2ccc(O)cc2)nc(NS(=O)(=O)c2ccccc2)n1	-1	2	74*	2	4	-3
Cc1cc(=O)[nH]c(N/N=C/c2cc(C)n(CC(F)(F)F)c2C)n1	3	8	40*	-1	-5	-4
NS(=O)(=O)c1ccc(Cc2ncc(C(F)(F)F)cc2Cl)s1	1	3	-3	-1	-1	2
CC(=O)Nc1ccc(S(=O)(=O)N2CCC(NC(=O)C(Cc3cccn3C)NC(C)=O)CC2)cc1 (centres undefined)	-3	0	3	0	-6	.
CCOC(=O)/C(C#N)=C1/SC(CC)C(=O)N1c1ccc(C)cc1 (centres undefined)	2	-3	8	-1	-2	8
CCNC(=S)Nc1ccc2c(c1)oc1ccccc12	-3	2	-6	2	-1	.
O=C(Cc1cccs1)Nc1cc(SCCO)cc([N+](=O)[O-])c1	0	3	4	11*	-6	-7
CCCC(=O)Nc1c2c(nc3ccccc13)N(c1ccccc1)CC2	192*	0	10	-1	39	-8
Cc1noc(/C=C/N(C)C)c1S(=O)(=O)N1CCCC(C(=O)NCc2ccccc2Cl)C1 (centres undefined)	-1	-26	32*	0	-8	.
Cn1c(=O)c2[nH]c(NN=Cc3cccc(Br)c3)nc2n(C)c1=O	-3	.	37*	.	.	.
N/C(Cc1cccc2ccccc12)=N\OC(=O)c1cccs1	.	-7	.	3	29	33*
CC(/C=N/NC(=O)c1cccs1)=C\c1ccccc1	-3	-3	32*	-1	9	3
